About 64,000 (15%) of roughly 420,000 compounds were called active. About 27% were inconclusive and are not listed. A selection follows. Unmarked numbers belong to inactive results. Calls follow the shape of the dose curve; as a rule, active = well fitted inhibition curve with a large enough effect; inconclusive = small, poorly fitted or top-dose-only effect; inactive = flat fitted curve, though single readings scatter.
Assay: qHTS for Inhibitors of human tyrosyl-DNA phosphodiesterase 1 (TDP1): qHTS in cells in absence of CPT; also: nearly all actives have a fitted effect of over 55% in size
Settings: DT40 Tdp1-/- hTDP1 cells, no CPT, ATP luminescence, 48 h; activity change, negative = growth inhibition: at 46.2 µM (top of the series)
From the text: Human tyrosyl-DNA phosphodiesterase 1 (TDP1) is a novel repair gene, and we propose to use it as a new target for anticancer drug development. TDP1 is not an essential protein, but under treatment with topoisomerase I poison (camptothecin: CPT), TDP1 works as a critical factor for cell survival. To directly identify novel TDP1 inhibitors active in a cellular environment, we have knocked-out the Tdp1 gene in chicken DT40 cells (Tdp1-/-) and generated a complemented counterpart cells that contains a stable transfection of the human TDP1 gene (Tdp1-/-;hTDP1 cells). For the primary screen, Tdp1-/-;hTDP1 cells will be exposed to small molecules in the presence or absence of CPT, and their growth kinetics will be evaluated after 48 hours by measuring ATP activity. […] The hit compounds will then be evaluated in the presence or absence of CPT using Tdp1-/- cells. […] In tertiary assays, biochemical gel-based assays will be used to assess whether the hit compounds specifically target TDP1.
To this end, we have screened this cell line against the MLSMR in two primary screens. In one screen we add CPT and in the other we screen in the absence of CPT; this AID represents the screen where CPT was absent.
NIH Chemical Genomics Center [NCGC]
NIH Molecular Libraries Probe Centers Network [MLPCN]
Assay Submitter (PI): Yves Pommier, NCI
DT40-hTDP1 cells without 20 nM Camptothecin (add 20 microL of DMSO in 1 L of cell culture medium) were dispensed at 400 cells/5microL/well in tissue culture treated 1536-well white wall/solid bottom assay plates (Greiner Bio-One North America, NC, U.S.A.) using a Multidrop Combi 8 channel dispenser (Thermo Fisher, Waltham, MA, USA). 23 nL compounds and controls were transferred using the pin tool (Kalypsys, San Diego, CA, USA) to the assay plates. The assay plates were then incubated at 37 masculineC for a minimum 48 hr. Three microL of Cell Titer Glo solution was added to the plates and incubated at RT in dark for 30 min. Luminescence was read using ViewLux (Perkin Elmer) with 1 sec exposure slow speed, high gain and 2x binning.
% is scaled to controls: 0 for no effect and ±100 for the full control effect; potency is read from the fitted curve at half-maximal effect.

| SMILES | activity change, negative = growth inhibition | Potency |
| --- | --- | --- |
| CCCn1nnnc1NCc1ccc(CC)cc1 | -10.5% |  |
| Cc1ccc(Cl)cc1NC(=O)CCC(=O)N1CC(C)Sc2ccccc21 (stereo unspecified) |  | 18.4 µM (active) |
| CN1OC[C@@H]2CN(C(=O)c3cccnc3)[C@H](c3ccc(N4CCCCC4)cc3)C[C@@H]21 | 12.5% |  |
| CCOC(=O)C1=C(c2ccccc2)NC(=O)NC1c1cc(OC)c(OC)cc1OC (stereo unspecified) | -9.62% |  |
| Cc1ccc2c(c1)C1CN(C)CCC1N2C(=S)Nc1ccc(Cl)cc1Cl (stereo unspecified) | 0.632% |  |
| CC(C)(O)C(=O)NN(C(=O)c1ccccc1)c1cccc(Br)c1 | 4.16% |  |
| Cc1ccc(C)c(N2CCN(C(=O)Cn3nc(C)c4sc5ccccc5c4c3=O)CC2)c1 |  | 23.1 µM (active) |
| COc1ccc(-n2c(O)c(C=NCC(c3ccco3)N3CCCC3)c3ccccc3c2=O)cc1OC (stereo unspecified) | -12.9% |  |
| COc1ccccc1N1CCN(C(=O)c2c(-c3c(Cl)cccc3Cl)noc2C)CC1 |  | 20.6 µM (active) |
| Cc1ccc(S(=O)(=O)N2CCOCC2)cc1C(=O)OC1CCCCC1=O (stereo unspecified) | -18.6% |  |
| Cc1ccc2nc(NCCCNC(=O)c3cnccn3)c(C#N)cc2c1 | -1.12% |  |
| Cc1ccc(OCC(=O)N2CCN(S(=O)(=O)c3ccc(Cl)s3)CC2)cc1C | -26.5% |  |
| CC(=O)Nc1ccc(NC(=O)CSc2nnc(COc3ccccc3C)n2CC2CCCO2)cc1 (stereo unspecified) | -6.91% |  |
| CC1(C)CCSC(/C=C/c2ccccc2)=N1 |  | 4.61 µM (active) |
| Cc1cccc(Nc2cc(C)nc(-n3nc(C)cc3C)n2)c1 |  | 3.26 µM (active) |
| CCOc1ccc(NC(=O)CC2C(=O)N(c3cccc(OC)c3)C(=O)N2C2CCCCC2)cc1 (stereo unspecified) | -25.8% |  |

| SMILES | activity change, negative = growth inhibition | Potency |
| --- | --- | --- |
| COc1ccc(C)cc1NC(=O)CNCc1cccs1 | -1.9% |  |
| O=C(Cc1c(O)c2ccccc2[nH]c1=O)NCc1ccccc1 | -9.23% |  |
| Cc1ccc(Cl)cc1-c1ccc(/C=N/n2cnnc2)o1 | -2.4% |  |
| O=C(COC(=O)c1ccc(S(=O)(=O)N2CCc3ccccc3C2)cc1)NC(=O)NCc1ccco1 | -28.8% |  |
| C[C@@H]1CN([C@@H](C)CO)C(=O)c2cc(NC(=O)C3CC3)ccc2O[C@H]1CN(C)C | -12.9% |  |
| COc1ccccc1N(CC(=O)Nc1ccccc1C(=O)N1CCCC1)S(C)(=O)=O | -2.28% |  |
| CCCCNC(=O)c1onc(CSc2cccc(OC)c2)c1C(=O)O | -11% |  |
| COc1cccc(NC(=O)C/C(C)=N/NC(=O)C2CCCCC2)c1 | -4.86% |  |
| O=C(NCc1ccccc1)C1CNCC(C(=O)NCc2ccccc2)C1 (stereo unspecified) | -23.5% |  |
| CCC(=O)N1c2ccccc2CC1C(=O)N1CCN(c2ccccc2)CC1 (stereo unspecified) | -28% |  |
| CS(=O)(=O)N(Cc1nc2sc3c(c2c(=O)[nH]1)CCCC3)C1CCCCC1 |  | 23.1 µM (active) |
| O=c1cc(-c2ccccc2)[nH]c2cc(F)ccc12 |  | 1.03 µM (active) |
| COc1ccc(S(=O)(=O)NC(C)c2ccccc2)cc1C(=O)N1CCCCC1 (stereo unspecified) | -5.94% |  |
| CCOC(=O)c1ccc(NC(=O)c2c(N)n(C)c(=O)[nH]c2=O)cc1 | -0.401% |  |
| CS(=O)(=O)N1CCC[C@@]2(CCN(c3ccncc3)C2)C1 | 1.43% |  |
